We go through 40 compounds from PubChem BioAssay (NCI).

Several values for one entry are separate records, joined by “and”; a condition that tells them apart may be missing. Identical values can stand only once. The panel holds about 83,000 compounds, 20% with a hit somewhere; the sample as a whole holds those more often.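 96-well plates, one dose, 48 hours. Percent growth reported; active if below 10.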 Activity calls are given as the source filed them.

The test system of the assay is MDA-MB-468 breast. The assay is described as follows: NCI-60 one-dose screen, 48 h (100 = growth as untreated, 0 = no growth, -100 = all killed). The note with it: 10 µM unless noted.
Take `O=C1/C(=C\c2coc3ccccc3c2=O)c2ccccc2N1c1c(Cl)cccc1Cl`: the growth is 44.9% (inactive). The same measure for `N/C(=N\C(N)=N\c1nc2ccccc2s1)c1ccnc(Cl)c1`: 51.9% (inactive); for `C=C1C(=O)O[C@H]2[C@H]1CC/C(COC(=O)C(=O)c1cn(C)c3ccc(OC)cc13)=C\CC[C@@]1(C)O[C@@H]21`: -63.6% (active). Take `COC(=O)/C=C/c1cc(O)c2c(c1)C(C(=O)OC)C(c1ccc(O)c(O)c1)O2` (stereo not given): the growth was 27.3% (inactive) and 17.6% (inactive). The same measure for `O=C(CSc1nnc(-c2ccc(Cl)cc2)o1)c1ccccc1`: 97.1% (inactive); for `CCNC(=O)Oc1ccc(/C(=C(/C)Cc2ccc(OC)cc2)c2ccc(OCCN3CCCCCC3)cc2)cc1`: 51.8% (inactive); for `COC(=O)C1=C(C(=O)ON)[C@@H]2C=C[C@@]1([C@@H](Cc1ccccc1)Nc1ccccc1)O2`: -38.8% (active). The figure for `Cn1cc(-c2nnc(-c3cn(C)c4ncc(Br)cc34)o2)c2ccccc21` is 39.3% (inactive); for `COc1cccc(/C=C2\COc3ccc(-c4ccccc4)cc3C2=O)c1` it is 7.82% (active); for `COc1cc(C2CC(c3cccc(Nc4ccncc4)c3)=Nc3c(N)ncnc3N2)cc(OC)c1OC` (stereo not given) it is 47.6% (inactive). As for `COc1cccc(-c2nn(-c3ccccc3)cc2-c2ccnc(NCCNC(=O)Nc3cccc(C(F)(F)F)c3)c2)c1`, the growth is 15.5% (inactive).

`OCCNc1nccc(N2CCN(c3ccnc4cc(Cl)ccc34)CC2)n1`: the growth is 54.8% (inactive).

On to `COc1cc(Nc2c3ccc(Cl)cc3nc3ccc(OC)cc23)c2ncccc2c1`, for which the growth was 36.3% (inactive). The figure for `O=C(c1nc2ccccc2[nH]1)C1C(c2ccc(F)cc2)C2CC3CCCCC3N2[C@@]12C(=O)Nc1ccc(Cl)cc12` (stereo not given in full) is 41.6% (inactive); for `COc1ccc(Cn2cc3c(c2-c2ccccc2)CCc2cncnc2-3)cc1` it is 32.5% (inactive); for `C=CCn1c(SCC(=O)Nc2cccc(C(=O)/C=C/c3ccc(C)cc3)c2)nc2ccccc2c1=O` it is 76.3% (inactive).

Take `O=C(CCl)Nc1ccccc1SCc1cc(Cl)cc2c1OCOC2`: the growth is 51.6% (inactive). `COc1ccc(-c2cc(C(=O)N=Nc3c(O)[nH]c4ccccc34)c3ccccc3n2)cc1OC`: the growth is 92.3% (inactive). The same measure for `O=C(COc1ccc(-c2nc3ccccc3[nH]2)cc1)N=Nc1c(O)[nH]c2ccccc12`: 34.5% (inactive); for `C=C(Cl)COC(=O)C(C)(C)O`: 118% (inactive); for `COc1cccc(/C=C/C(=O)c2c(C)nc3ccccc3c2/C=C/c2ccccc2)c1OC`: 43.3% (inactive).

Turning to `CCCCCCCCCCN=C(c1ccc(N(C)C)cc1)c1ccc(N(C)C)cc1`, the growth was -8.69% (active).

As for `COc1cccc2cc(-c3cc4ccccc4[nH]3)/c(=N/C(=S)Nc3ccccc3)oc12`, the growth is 79.1% (inactive). The figure for `COc1cc(C(=O)NNC(=O)c2ccccc2O)cc(OC)c1OC` is 103% (inactive); for `C=C1C(=O)O[C@H]2[C@H]1CC/C(COC(=O)NCc1ccc(Cn3c(=O)sn(-c4ccc(C#N)cc4)c3=O)cc1)=C\CC[C@@]1(C)O[C@@H]21` it is 7.72% (active). The same measure for `COC(=O)CCC1=C(C)/C(=C/c2[nH]c(-c3ccc[nH]3)cc2OC)N=C1C`: 45.2% (inactive).

On to `NC(CSC(c1ccccc1)(c1ccccc1)c1ccc(F)cc1)C(=O)O` (stereo not given), for which the growth was -41% (active). Consider `COc1cc(/C=C2\CCC/C(=C\c3cc(CN4CCOCC4)c(O)c(OC)c3)C2=O)cc(CN2CCOCC2)c1O`, for which the growth is 31.5% (inactive). The same measure for `CN(C)CCN(C)CC(C)(C)C(=O)/C=C/c1ccc(Cl)c(Cl)c1`: -83.6% [100 µM] (active); for `O=C(CSc1nnc(-c2cc(-c3ccccc3)nc3ccccc23)n1-c1ccccc1)Nc1ccc(C(=O)/C=C/c2ccc(Cl)cc2)cc1`: 88.9% (inactive). The same measure for `O=C(Nc1nc2c(C(F)(F)F)cccc2s1)c1cc(Cl)ccc1O`: -10.5% (active); for `COc1cc(/C=C\C(=O)O)ccc1OCc1ccccc1`: 92.5% (inactive); for `CC(=O)c1cccc(O)c1`: 110% (inactive).

Turning to `CCN1CCN(Cc2ccc(Cc3ncc(F)c(-c4cc(F)c5nc(C)n(C(C)C)c5c4)n3)nc2)CC1`, the growth was 80.6% (inactive). Consider `Cc1nn(-c2ccccc2)c(Oc2ccccn2)c1-c1nc2ccccc2s1`, for which the growth is 80% (inactive).

With `CN1CNC(=O)NC1`, the growth is 102% (inactive) and 96.9% (inactive). For the compound `C/C(N)=C(\C#N)C(=O)c1ccccc1`, the growth was 97.7% (inactive).

Consider `Nc1nc(N)c(N=Nc2ccccc2)c(-c2ccccc2)n1`, for which the growth is 8.67% (active). The same measure for `OC1CCc2c(-c3ccc4ncnc(N5CCc6cc(F)c(Cl)cc65)c4c3)cncc21` (stereo not given): 9.18% (active); for `O=C(Nc1cccc(Cl)c1)Nc1nc2ccc([N+](=O)[O-])cc2o1`: -4.51% (active).
